Values joined by “and” are separate entries in the source; they are usually repeats but may differ in a detail not shown here. Equal entries are not always repeated. Hit rate of the full screen: of about 5,500 compounds, about 2,000 (36%) were called active. Not shown: some 18% with an inconclusive outcome. No stated cut-off is given here; in the data, active means normalized growth mostly below about 0.91 (no sharp cut-off); inconclusive means no clear call, values can overlap the other calls; inactive means mostly above about 0.92. This is one part of the list.
Assay: chemical genetic growth profiling, strain panel (AID 1159580);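 further: tested at 20 µM; growth read once vehicle control cultures reached saturation at 30 °C; 1 = growth at the plate median or of vehicle wells; lower values mean less growth of the strain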
Details: growth OD

Measured: normalized growth

O=C1N=C(O)CN1/N=C\c1ccc(-c2ccc([N+](=O)[O-])cc2)o1
inactive: S. cerevisiae deletion strains, locus YJR075W, strain HOC1, active compounds read low 1.03 and 0.99 | S. cerevisiae deletion strains, locus YKL009W, strain mrt4, active compounds read low 1.04 | S. cerevisiae deletion strains, locus YKL068W, active compounds read low 1.03 | S. cerevisiae deletion strains, locus YKL085W, strain MDH1 (second series), active compounds read low 1.02 | S. cerevisiae deletion strains, locus YKL085W, strain MDH1, active compounds read low 1.02 | S. cerevisiae deletion strains, locus YKL160W, strain elf1, active compounds read low 0.994 | S. cerevisiae deletion strains, locus YKL190W, strain CNB1, active compounds read low 1.02 | S. cerevisiae deletion strains, locus YKR001C, strain vps1, active compounds read low 1.03 | S. cerevisiae deletion strains, locus YKR026C, strain gcn3, active compounds read low 0.99 | S. cerevisiae deletion strains, locus YKR091W, strain srl3, active compounds read low 0.98 | S. cerevisiae deletion strains, locus YLL001W, strain dnm1, active compounds read low 1 | S. cerevisiae deletion strains, locus YLL026W, active compounds read low 0.997 | S. cerevisiae deletion strains, locus YLL041C, strain sdh2, active compounds read low 0.97 | S. cerevisiae deletion strains, locus YLR027C, strain aat2, active compounds read low 0.988 | S. cerevisiae deletion strains, locus YLR039C, strain RIC1, active compounds read low 1.05 | S. cerevisiae deletion strains, locus YLR058C, strain SHM2, active compounds read low 1.02 | S. cerevisiae deletion strains, locus YLR102C, strain apc9, active compounds read low 1.03 | S. cerevisiae deletion strains, locus YLR113W, strain HOG1, active compounds read low 1.02 | S. cerevisiae deletion strains, locus YLR221C, strain rsa3, active compounds read low 0.994 | S. cerevisiae deletion strains, locus YLR258W, strain gsy2, active compounds read low 0.994 | S. cerevisiae deletion strains, locus YLR262C, strain YPT6 (second series), active compounds read low 0.933 | S. cerevisiae deletion strains, locus YLR262C, strain YPT6, active compounds read low 1.05 | S. cerevisiae deletion strains, locus YLR268W, strain sec22, active compounds read low 1.01 | S. cerevisiae deletion strains, locus YLR320W, strain mms22, active compounds read low 0.966 | S. cerevisiae deletion strains, locus YLR330W, strain CHS5, active compounds read low 1.02 | S. cerevisiae deletion strains, locus YLR342W, strain FKS1 (second series), active compounds read low 1 | S. cerevisiae deletion strains, locus YLR342W, strain FKS1, active compounds read low 0.986 | S. cerevisiae deletion strains, locus YLR357W, strain rsc2, active compounds read low 0.931 | S. cerevisiae deletion strains, locus YLR370C, strain arc18, active compounds read low 0.985 | S. cerevisiae deletion strains, locus YLR371W, strain rom2, active compounds read low 1.02 | S. cerevisiae deletion strains, locus YLR384C, strain iki3, active compounds read low 0.974 | S. cerevisiae deletion strains, locus YLR418C, strain cdc73, active compounds read low 1.02 | S. cerevisiae deletion strains, locus YML016C, strain PPZ1, active compounds read low 1.02 | S. cerevisiae deletion strains, locus YML032C, strain rad52, active compounds read low 1.03 | S. cerevisiae deletion strains, locus YML120C, strain ndi1, active compounds read low 0.988 | S. cerevisiae deletion strains, locus YML124C, strain tub3, active compounds read low 1.03 | S. cerevisiae deletion strains, locus YMR058W, strain fet3, active compounds read low 0.972 | S. cerevisiae deletion strains, locus YMR078C, strain ctf18, active compounds read low 1.04 | S. cerevisiae deletion strains, locus YMR125W, strain sto1, active compounds read low 0.974 | S. cerevisiae deletion strains, locus YMR129W, active compounds read low 0.98 | S. cerevisiae deletion strains, locus YMR205C, strain PFK2, active compounds read low 0.996 | S. cerevisiae deletion strains, locus YMR223W, strain ubp8, active compounds read low 1.02 | S. cerevisiae deletion strains, locus YMR231W, strain pep5, active compounds read low 0.993 | S. cerevisiae deletion strains, locus YMR263W, strain SAP30, active compounds read low 1.02 and 0.999 | S. cerevisiae deletion strains, locus YMR307W, strain GAS1, active compounds read low 1.05 | S. cerevisiae deletion strains, locus YNL067W, strain RPL9B, active compounds read low 1.02 | S. cerevisiae deletion strains, locus YNL071W, strain lat1, active compounds read low 0.978 | S. cerevisiae deletion strains, locus YNL128W, strain TEP1, active compounds read low 1.04 and 1.01 | S. cerevisiae deletion strains, locus YNL153C, strain GIM3, active compounds read low 1.01 and 1.03 | S. cerevisiae deletion strains, locus YNL175C, strain NOP13, active compounds read low 1.01 | S. cerevisiae deletion strains, locus YNL183C, strain NPR1, active compounds read low 0.96 | S. cerevisiae deletion strains, locus YNL197C, strain WHI3, active compounds read low 1.03 | S. cerevisiae deletion strains, locus YNL209W, strain ssb2, active compounds read low 0.979 | S. cerevisiae deletion strains, locus YNL224C, strain SQS1, active compounds read low 0.998 | S. cerevisiae deletion strains, locus YNL233W, strain BNI4, active compounds read low 1.01 | S. cerevisiae deletion strains, locus YNL248C, strain rpa49, active compounds read low 0.974 | S. cerevisiae deletion strains, locus YNL250W, strain rad50, active compounds read low 1.06 | S. cerevisiae deletion strains, locus YNL271C, strain bni1, active compounds read low 1.02 | S. cerevisiae deletion strains, locus YNL298W, strain CLA4, active compounds read low 1.05 | S. cerevisiae deletion strains, locus YNL307C, strain MCK1, active compounds read low 1.02 | S. cerevisiae deletion strains, locus YNL322C, strain KRE1 (second series), active compounds read low 0.976 | S. cerevisiae deletion strains, locus YNL322C, strain KRE1, active compounds read low 1.03 and 0.967 | S. cerevisiae deletion strains, locus YNR049C, strain mso1, active compounds read low 0.988 | S. cerevisiae deletion strains, locus YNR052C, strain pop2, active compounds read low 1.03 | S. cerevisiae deletion strains, locus YOL006C, strain TOP1, active compounds read low 1.02 | S. cerevisiae deletion strains, locus YOL012C, strain htz1 0.991 | S. cerevisiae deletion strains, locus YOL147C, strain pex11, active compounds read low 1.03 | S. cerevisiae deletion strains, locus YOR001W, strain rrp6, active compounds read low 1.02 | S. cerevisiae deletion strains, locus YOR061W, strain CKA2, active compounds read low 1.02 | S. cerevisiae deletion strains, locus YOR069W, strain VPS5, active compounds read low 1.01 | S. cerevisiae deletion strains, locus YOR070C, strain gyp1, active compounds read low 0.996 | S. cerevisiae deletion strains, locus YOR080W, strain dia2, active compounds read low 0.989 | S. cerevisiae deletion strains, locus YOR083W, strain WHI5 (second series), active compounds read low 1.03 | S. cerevisiae deletion strains, locus YOR083W, strain WHI5, active compounds read low 0.977 | S. cerevisiae deletion strains, locus YOR106W, strain vam3, active compounds read low 0.972 | S. cerevisiae deletion strains, locus YOR136W, strain idh2, active compounds read low 1.03 | S. cerevisiae deletion strains, locus YOR144C, strain elg1, active compounds read low 1.03 | S. cerevisiae deletion strains, locus YOR184W, strain ser1, active compounds read low 1.04 | S. cerevisiae deletion strains, locus YOR231W, strain MKK1, active compounds read low 1.03 | S. cerevisiae deletion strains, locus YOR265W, strain rbl2, active compounds read low 0.986 | S. cerevisiae deletion strains, locus YOR270C, strain vph1, active compounds read low 0.911 | S. cerevisiae deletion strains, locus YOR290C, strain snf2, active compounds read low 0.961 | S. cerevisiae deletion strains, locus YOR316C, strain cot1, active compounds read low 1.02 | S. cerevisiae deletion strains, locus YPL051W, strain arl3, active compounds read low 0.999 | S. cerevisiae deletion strains, locus YPL055C, strain LGE1, active compounds read low 1.02 | S. cerevisiae deletion strains, locus YPL078C, strain atp4, active compounds read low 0.973 | S. cerevisiae deletion strains, locus YPL106C, strain sse1, active compounds read low 0.981 | S. cerevisiae deletion strains, locus YPL240C, strain hsp82, active compounds read low 0.993 | S. cerevisiae deletion strains, locus YPL241C, strain CIN2, active compounds read low 1.02 and 1 | S. cerevisiae deletion strains, locus YPL256C, strain CLN2, active compounds read low 1 | S. cerevisiae deletion strains, locus YPR119W, strain clb2, active compounds read low 1.02 | S. cerevisiae deletion strains, locus YPR141C, strain kar3, active compounds read low 1.04 | S. cerevisiae deletion strains, locus YPR163C, strain tif3, active compounds read low 1.03 | S. cerevisiae deletion strains, locus YPR167C, strain met16, active compounds read low 1.04 | S. cerevisiae deletion strains, strain wtn01, active compounds read low 1.03 | S. cerevisiae strains, strain wild type, active compounds read low 1.02

From PubChem BioAssay AID1159580 (chemical genetic matrix, 2015)
